Results as given in the supplement of paper PMC12632987.
The full ranking holds about 2,300 sequences; the median of “median log2 fold change of GCK-ALFA target abundance (FLAG IP / Myc IP barcode read proportion)” is about 0.095, and the lowest 2% start at about -0.47. What follows is part of a selection rich in the lowest values, with near analogues and random picks from the rest.

B1: LC3A_127_175 (protein)
chain: ELEELLKKLLEVAEELSEELSKPDADLEEIERLVKEAIELAKKALELDPRAEPILEAAEEIKKQLEQYKKAPEEKKEELREHMEMLAESLIIEIESLLLR
B2: LC3A_23_616 (protein)
chain: MYKVEIIVDIIVPKEEAEKVEKDLLETINKVLEKNKSKIKEYKIEVEKEELEDGTVLLTIKVTIIYDGNKEEAEELANELVSAIDKTAPDAVISAEVSKI
B3: LC3A_141_376 (protein)
chain: KEVEFELEAKGETPEEVVEKMDELEEKVLKAYEELGGGKVKVKVTLTLTNRETGEVKVVEEEFVGDKETIEMLLDGFLIEAASAVMRAPTDVKLKVVLEK
B4: LC3A_28_1118 (protein)
chain: SLAEKVIKAFEKQVEAAIASGEETLIEVEVSPELSQEEVEKLAKKMAEYAKKAAEKLKVSVLVSVEKGVSQEKIDIIADEAEKVEEEYPNVNVIIALEEE
B5: LC3A_3_1420 (protein)
chain: MEEELERALEELREAGWSEETLEALREVVEALLERGAEEEARRVLELVLENKDISSEDLLEVLREVLELLKTPGVSPEEAVERLEELLRIARNEQEIEEL
B6: LC3A_free_0_2100 (protein)
chain: MVTKVEVLGIIPDKSAKEAAEAIKEKLEEYGKKLSEEKGWKVTVELTEVDGSYVITVTIEGEGMSIEEGLEIADEIADLIEELAKEHGVEVTIYESVYEE
B7: LC3A_147_496 (protein)
chain: ATVEVDVLVKDKEAAEKVVEEFKKLVEKLKKQGIEVELEVEIEQISPDTWYVKITIKIKAKTEEEEKKVANEVVDEIEKIEEKYKDKILASLISVEIEEK
B8: LC3A_147_465 (protein)
chain: KKYEVVLDVLVKDLTPELLKDFEELAEEIKEKFPDAEVELKVETDPEDPSLTLVTLTVTVDTEEDAEKILDFLDEKEEELEKKYSDQILASMISKQEVEP
B9: LC3A_147_464 (protein)
chain: MKYRVELDVLVKNLTPELLADFEELAEEIKKKFPDAEVELKVETDPEDPSLSLVTLTVTVDTEEDAKKIEDFLDKKLEELEKKYKDQILASMISREKVEP
B10: LC3A_23_598 (protein)
chain: MYKVELIVSLIGEEEEIKKKAEKLKKEIEKILEKYKDKIISYKINVSFEKLEDGKTYLEIEVEIIIEDDEEVAEEIAEELTDAADKILPDGVISVEVEKL
B11: LC3A_141_368 (protein)
chain: TTLTITTDIGRASLDEIVAKMDELEEAALAAHRELGGGRVRVTVTITVKNLKTGETTTITEEFEADEEELELIMEGVLIEVASYALTEDAEVTVTVTLEG
B12: LC3A_3_1723 (protein)
chain: MEKIKAEALAVLKAQGASPETIKAAEELLKALEEKGFLEAAKTLLEELKKLKGVSSEDLLAALKDLLYKVTNEDLSEEEVIEEIKREFSVLKSAKEIEEL
B13: LC3A_141_386 (protein)
chain: MKKEFEFTATEEEAQEVFDFFDEVEKELLEMIEESGGKPVKVKVTIKATNDETGEVVEKEEEFTVTKENVSEVMEGLAIEVLSLLDKVKGTVEVKIEAEV
B14: LC3A_28_1018 (protein)
chain: SELEEQIEEIEKEVEEAIEKGEDVVVTLEIKGSMSEEEVREAMERVKEIVLEGAEKGKVDLVIDVDKDVSQEKLDIVLEAADEIEEKAPNVNVIIALEER
B15: LC3A_147_510 (protein)
chain: YLVEIDVDLLVKNAVEEVKKRFKEIVEKLKKKGYKVELEIKEEKIDENTYYVEVTIKIYAETKEEAEKAANETLSLLDEMLEELKDEILGSLISVDIEET
B16: LC3A_59_2020 (protein)
chain: SEEIEEYREKMRANIDDIDAFTATVREALEKFKDDPEKVKEILKAAMDVVVEELGADKEEAEKVLEEMLKILEEEKDKEKAIEKIVDLIRDLLLLTPIEE
B17: LC3A_free_8_2464 (protein)
chain: ASQKLVDTIVAKLDELEKALVKKAKEEGKSRLDILELELEVGSAIAELISNVDASPEEILKTLKEDLKDIIKVAKEIGEEVAKLAKEKSKEILAEAEALI
B18: LC3A_17_552 (protein)
chain: REELRERLRRLLEELRALVERLEPYDPEAARRLRERLERAEELLEAGRLREAAETLAEAAREAARRAEELEPKYGNEMSVLAMEFNGLELEAIGLLLELD
B19: LC3A_132_298 (protein)
chain: DEEKAKEILEKVKEKVEEAKENIDNEEKVEELLEEIEELIKEAEEKLSPELLAKVMEEVAELLDELSQKFLEAGKEHLAMLADGLAIEAESLALRAEKEI
B20: LC3A_3_1773 (protein)
chain: MEELLARFEEKLRAAGFSEEVIKEALAAIKTFLEKGREEVAETFLELMLEAKDLSEEKLLVMARMAKELAEESKVSEEELIKELKRLFESIAGIEELDEE
B21: LC3A_3_1887 (protein)
chain: MDEKIEETLKRLKEAGASEETLEAFKRVVEKLKARGWDEALNTLIEKVDELLDAPDEVRLAFLQDVLALLDTPGVSEEELIAGINELATLAKNEAEIIEL
B22: LC3A_28_691 (protein)
chain: SAIDETIARIRAQAEAALAAGEEALLEVTVPATATQEDIDRLIATIREAVERLAGVGKVYIVVDVESGVAQENITRLADALDELEAEYPNVTVVIALDED
B23: LC3A_28_654 (protein)
chain: EEVEKELKEALKEAEEAKKKKEPAVITIKVSGKVNEEELKKILETLEKIAELLKDIKGSAIIIDLDKDVKEEFKNKLIDKAEELEKKYPNVTVIIALEER
B24: LC3A_3_1762 (protein)
chain: MEAFIEAAAKELKEAGASEELIEKASRALRLLLERGLEETAKEFVKVLLELLKKSEELALDLAEDVLTLLETSTLSPEELAKAVRSEMNAALSEAEIEEL
B25: LC3A_28_950 (protein)
chain: MSIEENIEKALKEAKEAKEKNEPVVITLVLEDDPSEEAVEALIEAMEEIAELLKDIKGTTIIVDVSSKVKQEHIDAIADKGEEIEKKYPNINVIIALDED
B26: LC3A_102_127 (protein)
chain: EVEKLKKELLEKVKKEVEKLLEKDKSLSEEEKKKILELAEKLAEAKLENAEIEIQHGFVDIYLEDKAIELQEELEKIDKELAKKINEIIEKGVEEFRKKL
B27: LC3A_free_46_2348 (protein)
chain: YKAEILIDLLAKDKETLEKAVKEIVEEAKKIAEKYNLELEIKVKIEKLEDGSYYAEIEITLKGETEEDLQKAVNELINKIEEIAKKYGVAAIISYEIIKE
B28: LC3A_28_708 (protein)
chain: NPLEESIKKALEEAKAAAKAGESTVITIKVPGSATEEDIEKLIKALEEIAEITKDLPSTSIIIDVDGGVKQEHIDKIADAAEEIEKKYPNVTVIIALDET
B29: LC3A_147_403 (protein)
chain: YIVEADIDIITKNAKEEVLAAFEEIVEELKEKGYEVELEVEVEKLDEDTWYINVKIKVETETKEEAEEVADYIEDKIDEIEEKLKDKILASLISIEIIEE

What follows are binders tested against MAP1LC3A, Q9H492 (assay: median log2 fold change of GCK-ALFA target abundance (FLAG IP / Myc IP barcode read proportion) (log2 ratio); each designed protein is fused to an ALFA-tag nanobody in HEK293 cells to bring the named protein to FLAG-tagged glucokinase (GCK); Myc marks an untargeted standard; higher = target protein stabilised (more abundant)). Settings: target protein: 3xFLAG-MCP-GCK-ALFA reporter; HEK293 landing pad (RPLP).
How it was run: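 Binders fused to an ALFA nanobody were recombined as a library into HEK293 landing-pad cells, which were induced with 2 μg mL^−1 doxycycline and then transfected to express a FLAG-tagged target and a Myc-tagged standard. After 48 h, circular RNA barcodes recovered by anti-FLAG and anti-Myc immunoprecipitation of lysates were reverse transcribed, amplified and sequenced. Each binder's target abundance is the median log2 ratio of FLAG to Myc barcode read proportions, from barcodes present at ≥10^−7 in both replicates, binders carrying ≥3 barcodes per replicate, a 10^−6 pseudocount and pooled replicates.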

Binder	median log2 fold change
B1	0.0944
B2	-0.672
B3	-0.00697
B4	-0.00261
B5	0.3
B6	-0.121
B7	-0.154
B8	-0.192
B9	-0.487
B10	-0.0746
B11	-0.781
B12	0.206
B13	0.221
B14	-0.171
B15	-0.119
B16	-0.571
B17	-0.304
B18	0.248
B19	-0.0134
B20	0.23
B21	0.21
B22	-0.0472
B23	0.153
B24	0.226
B25	0.204
B26	-0.519
B27	-0.204
B28	0.0817
B29	-0.0503
